Source: PubChem BioAssay AID709 (SRMLSC, 2007)
The campaign covered roughly 65,000 compounds. About 3,600 (5.5%) were called active. The sample as a whole holds a higher share of actives than the screen did. Values without a mark were called inactive.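 Rule for the calls: active = at 10 µM, mean starting fluorescence two-fold or more over control wells; inactive = the rest.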 Where a SMILES comes first, the peptide text is derived from it. The star is where a group is joined. Bz = O=C(c1ccccc1)*

Assay: intrinsic fluorescence of library compounds, ex339/em460 – biochemical, MLSMR library, data from DPM-DC assay, artefact control, profiling panel (AID 709);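 note: signal is the first read of a kinetic run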
Settings: compound autofluorescence, ex339/em460 nm, NADH buffer; at 10 µM; stronger effect = higher value; 1 = no-compound wells, NADH background

Question: For CCOC(=O)c1ccc(NC(=O)CS(=O)(=O)c2cn(CC)c3ccccc23)cc1, which fluorescence fold increase is on record?
Answer: 1.08

Question: For CCOc1ccc2nc(NCCNS(=O)(=O)c3ccccc3)c(C#N)cc2c1, which fluorescence fold increase is on record?
Answer: 3.3 (active)

Question: For CCc1cc(=O)oc2cc(C)cc(OC(C)C(=O)O)c12 (stereo unspecified), which fluorescence fold increase is on record?
Answer: 3.78 (active)

Question: For COC(=O)Cc1c(C)c2ccc(OCC(=O)NCc3ccc4c(c3)OCO4)cc2oc1=O, which fluorescence fold increase is on record?
Answer: 2.07 (active)

Question: With CCOC(=O)N1CCN(C(=O)c2cc3c(-c4ccc(Cl)cc4)nn(C)c3s2)CC1 as the compound, how does the fluorescence fold increase read?
Answer: 1.19

Question: For Cc1cc(C)c2c(n1)nn1c(N3CCN(c4cccc(Cl)c4)CC3)cc(C)nc21, which fluorescence fold increase is on record?
Answer: 2.17 (active)

Question: With Cc1ccc(C(CC(=O)O)Nc2nc(N3CCCCC3)nc(N3CCCCC3)n2)cc1 (stereo unspecified) as the compound, how does the fluorescence fold increase read?
Answer: 1.14

Question: With C#CCNc1nc(C(C)C)nc2c1nnn2Cc1ccccc1F as the compound, how does the fluorescence fold increase read?
Answer: 1.04

Question: For Cc1ccc(-c2c3c(=O)n(C)c(=O)n(C)c3cn2-c2ccccc2O)cc1, which fluorescence fold increase is on record?
Answer: 3.24 (active)

Question: For CC(=O)c1cc(-c2ccccc2)[nH]c1N1CCCC1, which fluorescence fold increase is on record?
Answer: 1.05

Question: With CCOC(=O)N1CCN(C(=O)CNC(=O)Cc2ccc(Cl)cc2)CC1 as the compound, how does the fluorescence fold increase read?
Answer: 1.08

Question: Which fluorescence fold increase does the source give for COc1ccc(Nc2oc(-c3ccccc3Cl)nc2C#N)cc1 here?
Answer: 2.11 (active)

Question: With O=C(NC(Cc1ccccc1)C(=O)N1CCCC1C(=O)O)c1ccccc1 (stereo not drawn) (Bz-Phe-Pro-OH; configuration not given here) as the compound, how does the fluorescence fold increase read?
Answer: 0.84

Question: With COc1cc(CO)c(C2(CO)CCCC2)cc1OC as the compound, how does the fluorescence fold increase read?
Answer: 1.08

Question: Which fluorescence fold increase does the source give for COc1ccc(/C(O)=C2/C(=O)C(=O)N(c3nc(C)c(C)s3)C2c2ccco2)cc1 (stereo unspecified) here?
Answer: 1.08

Question: For O=C(N1CCOCC1)N(Cc1ccccc1)c1ccccn1, which fluorescence fold increase is on record?
Answer: 1.08

Question: Which fluorescence fold increase does the source give for CC(=O)NC1=NC(=O)CS1 here?
Answer: 1.08

Question: With COc1ccc(CNC2CCCCC2)cc1 as the compound, how does the fluorescence fold increase read?
Answer: 1.1

Question: With Cc1nonc1NC(=O)c1ccccc1Br as the compound, how does the fluorescence fold increase read?
Answer: 1.01

Question: With CC(C)(CNCC(O)c1ccccc1)N1CCOCC1 (stereo unspecified) as the compound, how does the fluorescence fold increase read?
Answer: 1.05

Question: Which fluorescence fold increase does the source give for Cn1c(CCN2CCCCCC2)nc2cc(NC(=O)Nc3ccccc3)ccc21 here?
Answer: 1.24

Question: For CCc1ccc(Nc2ncc3c(n2)CC(c2ccco2)CC3=O)cc1 (stereo unspecified), which fluorescence fold increase is on record?
Answer: 2.39 (active)

Question: With Cc1ccccc1N1C(=O)C2ON(c3ccccc3)C(c3ccncc3)C2C1=O (stereo unspecified) as the compound, how does the fluorescence fold increase read?
Answer: 1.04

Question: Which fluorescence fold increase does the source give for Cn1nnc2cc(C(=O)NCCC3=CCCCC3)ccc21 here?
Answer: 1.03

Question: For CC(=NCC1CCCO1)c1c(O)[nH]c(=O)[nH]c1=O (stereo unspecified), which fluorescence fold increase is on record?
Answer: 1.14

Question: Which fluorescence fold increase does the source give for C[N+](C)(C)CCNC(=O)c1c(O)c2c([nH]c1=O)CCCC2 here?
Answer: 1.18

Question: For COc1nc(Oc2ccc(=O)n(C)n2)nc(N(C)C)n1, which fluorescence fold increase is on record?
Answer: 1.04

Question: With COC(=O)c1sc(NC(=O)c2csc3c2CCCC3)nc1C as the compound, how does the fluorescence fold increase read?
Answer: 1.25

Question: With COCCCn1c2nc3ccccc3nc2c2c(=O)n(Cc3ccc(Cl)cc3)c(C)nc21 as the compound, how does the fluorescence fold increase read?
Answer: 3.88 (active)

Question: For Cn1c2ccccc2c2c(C(=O)N3CCN(c4ccc(F)cc4)CC3)cn(C3CCCC3)c(=O)c21, which fluorescence fold increase is on record?
Answer: 1.57

Question: With Cc1nc(NCCN)c(C#N)c2c1COC(C)(C)C2 as the compound, how does the fluorescence fold increase read?
Answer: 1.92

Question: With Cc1cc(C)nc(N(C#N)CC(=O)Nc2ccccc2)n1 as the compound, how does the fluorescence fold increase read?
Answer: 1.1

Question: For c1ccc(-c2[nH]ncc2-c2nc3ccccc3[nH]2)cc1, which fluorescence fold increase is on record?
Answer: 1.2

Question: Which fluorescence fold increase does the source give for COc1ccc(-c2c3c(=O)n(C)c(=O)n(C)c3cn2-c2cccc(OC)c2)cc1 here?
Answer: 1.94

Question: With c1ccc(-n2ncc(-c3nn[nH]n3)n2)cc1 as the compound, how does the fluorescence fold increase read?
Answer: 1.08

Question: For CCOC(=O)c1c(C)oc2ccc(OCC(=O)N(CC)CC)cc12, which fluorescence fold increase is on record?
Answer: 1.07

Question: With O=C(O)CCC(=O)N(Cc1cccs1)Cc1cccs1 as the compound, how does the fluorescence fold increase read?
Answer: 1.09

Question: For Cc1ccc(NC(=O)CCN2CCc3ccccc3C2)cc1, which fluorescence fold increase is on record?
Answer: 1.02

Question: For O=C(CSC1=Nc2ccccc2C2=NC(c3ccccc3)C(=O)N12)NCC1CCCO1 (stereo unspecified), which fluorescence fold increase is on record?
Answer: 2.12 (active)

Question: With COc1ccc(CCNS(=O)(=O)c2ccc(F)cc2)cc1OC as the compound, how does the fluorescence fold increase read?
Answer: 1.09

Question: Which fluorescence fold increase does the source give for CCn1c(SCC(=O)NCC2CCCO2)nc2cc(S(=O)(=O)N3CCCCC3)ccc21 (stereo unspecified) here?
Answer: 1

Question: For CCC(=O)Oc1cccc(C(=O)Nc2ccc(-c3nnc(-c4ccco4)o3)cc2)c1, which fluorescence fold increase is on record?
Answer: 1.53

Question: For CC(=O)NC(Cc1ccc(F)cc1)C(=O)O (stereo unspecified), which fluorescence fold increase is on record?
Answer: 1.02

Question: Which fluorescence fold increase does the source give for COc1ccc(-c2nc(CS(=O)CC(=O)NCc3ccccn3)c(C)o2)cc1 (stereo unspecified) here?
Answer: 1

Question: With O=C(Nc1ccc(NC(=O)c2cccs2)cn1)c1ccco1 as the compound, how does the fluorescence fold increase read?
Answer: 1.08

Question: Which fluorescence fold increase does the source give for COc1ccccc1N1CCN(C(=O)Cn2nnc(-c3cccs3)n2)CC1 here?
Answer: 1.07

Question: For C=CCn1c(=S)[nH]c2nc3c(cc2c1=O)COC(C)(C)C3, which fluorescence fold increase is on record?
Answer: 1.03

Question: Which fluorescence fold increase does the source give for O=C(Nc1ccc2c(c1)nc1n2CCCCC1)c1cc(S(=O)(=O)N2CCOCC2)ccc1Cl here?
Answer: 1.09

Question: Which fluorescence fold increase does the source give for COc1ccc(-c2noc(-c3cccc(OC)c3OC)n2)cc1OC here?
Answer: 1.12

Question: For CCOc1ccccc1-n1c(SCC(=O)N2CCCC2)nnc1-c1ccoc1C, which fluorescence fold increase is on record?
Answer: 1.07

Question: Which fluorescence fold increase does the source give for CN1CCN(Cc2c(O)ccc3c2oc(=O)c2ccccc23)CC1 here?
Answer: 1.15

Question: With Cc1ccccc1NC(=O)Cc1nnc(SCC(=O)N2CCN(c3ccccc3)CC2)n1C as the compound, how does the fluorescence fold increase read?
Answer: 1

Question: Which fluorescence fold increase does the source give for CCOC(=O)CCc1c(C)c2ccc(OCc3nn[nH]n3)c(C)c2oc1=O here?
Answer: 3.81 (active)

Question: For COc1ccc(C2/C(=C(/O)c3ccc(OC(C)C)cc3)C(=O)C(=O)N2CCCN2CCOCC2)cc1 (stereo unspecified), which fluorescence fold increase is on record?
Answer: 1.01

Question: With COC(=O)c1c(-c2ccc(C)cc2)csc1N as the compound, how does the fluorescence fold increase read?
Answer: 1.09

Question: With CCOC(=O)Cc1c(C)nc2c(C#N)c(C)nn2c1C as the compound, how does the fluorescence fold increase read?
Answer: 3.62 (active)

Question: With COc1ccc(-c2cn3ccsc3n2)cc1 as the compound, how does the fluorescence fold increase read?
Answer: 1.08

Question: For COc1cccc(-c2cc3nc4c(c(N5CCC6(CC5)OCCO6)n3n2)CCCC4)c1, which fluorescence fold increase is on record?
Answer: 1.74

Question: Which fluorescence fold increase does the source give for CC(=O)Cc1nsc(NC(=O)c2ccc(COc3ccc(C)cc3)o2)n1 here?
Answer: 1.06

Question: With Cn1c2c(c(=O)n(C)c1=O)C(c1ccc(O)cc1)Nc1ccccc1O2 (stereo unspecified) as the compound, how does the fluorescence fold increase read?
Answer: 1.08

Question: For O=C1CCCc2c1[nH]c1ccc(Br)cc21, which fluorescence fold increase is on record?
Answer: 1.13
